In assay [1] the test system is Human papillomavirus type 1a protein E7 (residues 44-93). Briefly: HPV1a E7 fragment binders on microarrays, primary screen, biochemical, small-molecule microarray, residues 44-93, 635 nm fluorescence (AID 1108).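 Further: E7 fragment applied at 1 µg/mL in TBST for 1 h at 4 C; score combines spot fluorescence with its signal to noise ratio.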 To be noted: small-molecule microarray binding, fluorescence 635 nm; higher = more signal.
A short description of assay [2]: modulators of HCV replicon luciferase signal, primary screen, HCV replication inhibitor project, Huh7 cells, luciferase reporter (AID 1109).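 Further: huh7 hepatoma cells harbouring a luciferase neomycin HCV replicon reporter; luciferase luminescence as measure of HCV replicon replication; test concentration not given here.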 Conditions: 48 h, higher = more signal.
For assay [3], the target named is Left-right determination factor 2 (Homo sapiens) (UniProt O00292). Kind of assay: LEFTY2 binders on small-molecule microarrays, primary screen, biochemical, small-molecule microarray, 635 nm fluorescence scan (AID 1110). To be noted: LEFTY2 binding, higher = more signal.
Assay [4] concerns the target Calmodulin-1 (Homo sapiens) (UniProt P0DP23). Kind of assay: CALM1 binders on microarrays, EGTA buffer, profiling panel, biochemical, small-molecule microarray, Cy5-labelled CALM1 (AID 1111).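 Further: labelled calmodulin applied in Tris saline Tween buffer holding calcium plus EGTA and DTT.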 To be noted: Cy5-CALM1 binding fluorescence, higher = more signal.
Assay [5] shares this target. Kind of assay: calcium-bound CALM1 binders on microarrays, profiling panel, artefact control for SMM control-protein annotation, biochemical, small-molecule microarray, Cy5-labelled CALM1, plus calcium (AID 1112).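 Further: score merges spot fluorescence with signal to noise from triplicate slides.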 Conditions: Cy5-CALM1 binding fluorescence, higher = more signal.
Assay [6] is described as follows: small-molecule microarray binders of probe aWnt5a, primary screen, biochemical, biotinylated probe, 635/667 nm fluorescence (AID 1113).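 Further: score merges 667 nm fluorescence intensity with signal-to-noise per printed feature.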 To be noted: higher = more signal.
Assay [7] is described as follows: small-molecule microarray binders of probe aShh, primary screen, biochemical, biotinylated probe, 635/667 nm fluorescence (AID 1114).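 Further: probe is biotin-labelled aShh protein from a stem cell growth factor screen; measures binding of labelled protein to compounds printed on the slide; score merges feature fluorescence at 667 nm with signal-to-noise.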 To be noted: higher = more signal.
The nature of assay [8]: small-molecule microarray binders of probe aNog, primary screen, biochemical, biotinylated probe, 635/667 nm fluorescence (AID 1115).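 Further: probe is biotinylated aNog protein used at 0.15 µg/mL for 1 h at 4 C; z-score combines 667 nm fluorescence of each spot with its signal to noise.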 To be noted: higher = more signal.
The target in assay [9] is Torsin-1A-interacting protein 1 (Homo sapiens) (UniProt Q5JTV8). Briefly: LAP1 binders from COS7 cell lysate, primary screen, small-molecule microarray, 635/667 nm fluorescence (AID 1116). Conditions: COS7-hLAP1 lysate binding, 635 nm fluorescence, higher = more signal.
The target of assay [10] is Alpha-bungarotoxin (Bungarus multicinctus) (UniProt P60615). Briefly: alpha-bungarotoxin binders on microarray, profiling panel, artefact control for SMM control protein annotation, biochemical, small-molecule microarray, Alexa647 label, 635/667 nm fluorescence (AID 1117). Conditions: alpha-BTX-A647 binding fluorescence, higher = more signal.
Sequence of Alpha-bungarotoxin (Bungarus multicinctus) (P60615 whole entry, looked up): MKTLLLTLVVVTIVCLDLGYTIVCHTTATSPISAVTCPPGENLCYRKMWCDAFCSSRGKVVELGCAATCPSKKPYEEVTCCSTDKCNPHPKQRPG

Sequence of Torsin-1A-interacting protein 1 (Homo sapiens) (Q5JTV8 whole entry, looked up): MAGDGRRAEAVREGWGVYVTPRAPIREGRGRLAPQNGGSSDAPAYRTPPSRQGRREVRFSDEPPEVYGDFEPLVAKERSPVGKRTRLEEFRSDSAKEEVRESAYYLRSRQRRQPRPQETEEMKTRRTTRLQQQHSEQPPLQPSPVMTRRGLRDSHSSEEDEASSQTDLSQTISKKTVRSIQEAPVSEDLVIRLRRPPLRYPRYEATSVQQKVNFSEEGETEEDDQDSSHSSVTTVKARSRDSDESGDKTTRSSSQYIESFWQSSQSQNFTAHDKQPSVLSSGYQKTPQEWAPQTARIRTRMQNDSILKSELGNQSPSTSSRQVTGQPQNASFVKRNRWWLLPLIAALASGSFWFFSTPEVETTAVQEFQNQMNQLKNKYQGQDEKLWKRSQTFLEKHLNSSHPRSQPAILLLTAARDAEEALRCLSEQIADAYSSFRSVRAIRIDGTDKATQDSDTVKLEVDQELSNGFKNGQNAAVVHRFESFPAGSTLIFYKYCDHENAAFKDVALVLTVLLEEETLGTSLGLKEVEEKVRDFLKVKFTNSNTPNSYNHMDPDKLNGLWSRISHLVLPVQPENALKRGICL
Sequence of Left-right determination factor 2 (Homo sapiens) (O00292 whole entry, looked up): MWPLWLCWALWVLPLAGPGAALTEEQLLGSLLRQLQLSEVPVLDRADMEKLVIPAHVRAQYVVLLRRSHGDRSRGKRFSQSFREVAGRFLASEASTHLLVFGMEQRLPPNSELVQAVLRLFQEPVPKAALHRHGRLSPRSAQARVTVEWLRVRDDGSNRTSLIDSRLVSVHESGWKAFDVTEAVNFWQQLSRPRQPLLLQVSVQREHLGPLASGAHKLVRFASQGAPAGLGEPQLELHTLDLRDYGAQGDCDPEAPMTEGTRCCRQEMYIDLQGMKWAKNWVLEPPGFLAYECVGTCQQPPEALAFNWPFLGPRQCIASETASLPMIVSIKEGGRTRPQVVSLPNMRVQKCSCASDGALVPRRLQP

For `N#Cc1ccc(C(O)C2C=CC3C(=O)N(c4ccccc4)C(=O)C3N2Nc2ccccc2)cc1` (stereo not given), the composite z-score was 0.86 in assay [1]; -0.224 in [3]; 1.03 in [4]; 0.492 in assay [5]; 0.0357 in [6]; 0.0815 in assay [7]. Further, the results for the composite z-score in assay [8], in assay [9] and in assay [10] were 1.09, 0.747 and 1.1, respectively. Further, in assay [2], the z-score is -0.875.
For the compound `[N-]=[N+]=NCc1ccccc1C[C@@]1(C(=O)N2CCCCC2)N=C(c2ccc(OCCCO)cc2)O[C@@H]1c1ccccc1`, the composite z-score is 0.785 in [1]; -1.01 in assay [3]; 1.28 in assay [4]; 0.958 in assay [5]; 0.0141 in assay [6]; -0.325 in assay [7]. Also, the results for the composite z-score in assay [8], in assay [9] and in assay [10] were 0.46, 2.15 and 1, respectively. This compound also had a z-score in [2] of -3.35.
As for `CN1C(=O)C2C=CC(C(O)COCc3ccccc3)N(N(c3ccccc3)c3ccccc3)C2C1=O` (stereo not given), the composite z-score was 1.31 in assay [1]; -0.142 in [3]; 1.41 in [4]; 0.667 in [5]; 0.0915 in [6]; 0.204 in assay [7]. For the same compound, the composite z-score in assay [8] stood at 0.773; in assay [9], 0.454; in assay [10] it was 0.458. In assay [2], the z-score is -1.4.
Regarding `CC(C)N1CC=CC23O[C@@H]4C=CCOC(=O)[C@@H]4[C@H]2C(=O)N(CCCO)[C@@H]3C1=O` (stereo not given in full), the composite z-score in assay [1] is 1.49; in [3], -0.932; in assay [4], -0.373; in assay [5] it was 0.731; in assay [6] it was -0.18; in assay [7] it was -0.123. Besides, the results for the composite z-score in assay [8], in assay [9] and in [10] were -0.196, 1.47 and -0.381, respectively. Besides, in [2], the z-score was -0.223.
With `O=C1O[C@@H](c2ccccc2)[C@@H](c2ccccc2)N2[C@@H](c3ccc(O)cc3)[C@]3(C(=O)Nc4ccc(C#CC5(O)CCCCCC5)cc43)[C@@H](C(=O)NC[C@H](O)c3ccccc3)[C@H]12`, the composite z-score in assay [1] is 1.39; in assay [3], -0.817; in assay [4], 0.122; in assay [5] it was 0.208; in assay [6], -0.0276; in assay [7], -0.138. The composite z-score in assay [8] stood at 0.0841; in assay [9] it was 1.15; in assay [10], 0.203. This compound came in with a z-score in assay [2] of -0.737.
`C=C(CCCC)/C(=C/C[C@@H](OC(=O)c1ccncc1)c1ccccc1OCCO)c1cnc2ccccc2c1`: the composite z-score is 1.33 in assay [1]; 0.845 in assay [3]; 0.616 in assay [4]; -0.759 in assay [5]; 0.16 in assay [6]; -0.0849 in [7]. In addition, the composite z-score in assay [8] is -0.218; in assay [9], 1.92; in assay [10], 1.35. Further, the z-score in assay [2] was -2.77.
Consider `CN(C)C(=O)[C@]1(CCS(=O)(=O)c2ccccc2)N=C(c2ccc(OCCCO)cc2)O[C@@H]1c1ccccc1N=[N+]=[N-]`, for which the composite z-score was 1.5 in assay [1]; 0.814 in assay [3]; 1.79 in [4]; 0.291 in assay [5]; 0.119 in assay [6]; 0.254 in assay [7]. Further, the composite z-score in [8] was 1.9; in assay [9], 2.28; in assay [10], 1. In assay [2], this compound registered a z-score of 0.0131.
With `COCCOC(=O)N1C(=O)[C@@]2(c3cc(C#CC4=CCCCC4)ccc31)[C@H](c1ccc(OCCO)cc1)N1[C@H](c3ccccc3)[C@H](c3ccccc3)OC(=O)[C@H]1[C@@H]2C(=O)NC[C@H](O)c1ccccc1`, the composite z-score is 1.33 in assay [1]; 0.958 in assay [3]; 0.868 in assay [4]; 0.458 in [5]; -0.0297 in [6]; 0.107 in assay [7]. For the same compound, the values for the composite z-score in assay [8], in assay [9] and in assay [10] were 0.802, 1.06 and 1.19, respectively. For the same compound, in assay [2], the z-score is -1.88.
On to `CCCCCCCCCCC(O)C1C=CC2C(=O)N(C)C(=O)C2N1Nc1ccc([N+](=O)[O-])cc1[N+](=O)[O-]` (stereo not given), for which the composite z-score was 1.38 in assay [1]; -0.323 in assay [3]; 1.62 in assay [4]; 1.05 in assay [5]; 0.0308 in [6]; 0.151 in [7]. Moreover, the composite z-score came to 0.441 in [8], 1.83 in assay [9] and 1.18 in assay [10]. In assay [2], this compound yielded a z-score of -1.06.
As for `COc1cc(OC)c(C(O)C2C=CC3C(=O)N(c4ccccc4)C(=O)C3N2Nc2ccccc2)cc1Br` (stereo not given), the composite z-score in assay [1] was 1.4; in assay [3], -0.263; in [4], 1.02; in [5], 0.285; in assay [6], -0.0346; in assay [7], -0.138. In addition, the composite z-score in assay [8] was -0.0604; in assay [9], 0.474; in [10] it was 0.665. The compound further had a z-score in assay [2] of -0.801.
Regarding `C=CC1c2cc(O)c(OC)cc2CCN1Cc1cc2c(cc1Br)OCO2` (stereo not given), the composite z-score was -0.483 in assay [1]; 0.15 in assay [3]; -0.941 in assay [4]; -1.24 in assay [5]; -0.1 in assay [6]; 0.199 in assay [7]. For the same compound, the composite z-score was found to be 0.2 in assay [8], 1.69 in assay [9] and 0.271 in assay [10]. Also, the z-score in [2] is -2.93.
As for `CCCNC(=O)[C@@]1(c2ccc([N+](=O)[O-])cc2)CC(=O)N(C2CCCCC2)[C@@H]1c1ccc(CO)cc1`, the composite z-score in assay [1] is 1.5; in [3], 0.357; in assay [4], 0.653; in [5], -0.0681; in assay [6], -0.0285; in assay [7], 0.446. Besides, the results for the composite z-score in assay [8], in assay [9] and in assay [10] were -0.0216, 1.2 and 0.764, respectively. For the same compound, the z-score in [2] is -0.887.
On to `CN(C)c1ccc(C(O)C2C=CC3C(=O)N(c4ccccc4)C(=O)C3N2Nc2ccc([N+](=O)[O-])cc2)cc1` (stereo not given), for which the composite z-score is 1.37 in assay [1]; -0.162 in [3]; 0.603 in [4]; -0.534 in [5]; 0.0809 in [6]; 0.0697 in assay [7]. The figures for the composite z-score in assay [8], in [9] and in assay [10] were 0.638, 0.926 and 1.46, respectively. In addition, the z-score in [2] was -1.52.
On to `COc1cc2c(cc1OC)CN(C(=O)[C@@H]1[C@H]3C(=O)O[C@H](c4ccccc4)[C@H](c4ccccc4)N3[C@H](c3ccc(OCCO)cc3)[C@@]13C(=O)Nc1ccccc13)CC2`, for which the composite z-score in [1] turned out to be 1.44; in [3] it was 0.351; in [4], 1.04; in [5], 0.0568; in assay [6], 0.133; in [7], 0.0328. The composite z-score in [8] is -0.592; in assay [9], 1.14; in [10] it was 1.91. Moreover, the z-score in assay [2] was -1.68.
As to `CC(C)(C)OC(=O)CC[C@]1(C(=O)NCc2ccccc2)N=C(c2ccc(OCCCO)cc2)O[C@H]1c1ccccc1CN=[N+]=[N-]`, the composite z-score in [1] was 1.41; in assay [3], 0.735; in assay [4], 1.27; in assay [5], -0.232; in assay [6] it was 0.152; in assay [7] it was 0.0483. For the same compound, the composite z-score in [8] was -0.0768; in assay [9], 1.69; in [10] it was 0.466. In [2], this compound returned a z-score of -2.11.
With `COC(=O)[C@@]1(Cc2ccccc2)[C@H]2c3cc(C(=O)N(C)C)n(CCN4CNCC4=O)c3C[C@H]2CN1C(=O)c1ccccc1`, the composite z-score was -0.5 in [1]; -1.47 in assay [3]; 2.98 in assay [4]; -2.29 in assay [5]; 0.401 in [6]; 0.0183 in [7]. Besides, the composite z-score in assay [8] came to 1.99; in assay [9] it was 4.42; in assay [10], 3.12. The compound further displayed a z-score in [2] of 0.188.
On to `C=C(C)[C@@H]1CC=C(C(O)C2C=CC3C(=O)N(c4ccccc4)C(=O)C3N2Nc2ccccc2F)CC1` (stereo not given in full), for which the composite z-score was 1.46 in assay [1]; 0.341 in assay [3]; 1.41 in [4]; 0.797 in assay [5]; 0.0003 in assay [6]; -0.0858 in assay [7]. Also, the composite z-score in assay [8] came to 1.4; in assay [9], 1.04; in assay [10] it was 1.19. This compound registered a z-score in assay [2] of -0.0769.

The record behind these values is PubChem BioAssay.
